Bioassay records from PubChem BioAssay.
Rows were chosen to be rich in hits. Some 3.6% of all compounds tested hit in one or more screens of this group.
TDP43 rescue: qHTS of TDP-43 Inhibitors; actives 1.8% (n = 410,000); TDP-43 expressing yeast growth rescue, BacTiter-Glo, 24 h; Potency, µM (doses to about 46.1 µM), hits mostly activators; note: nearly all actives have a fitted effect of over 50% in size
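Galactose-induced TDP-43 yeast, OD600=0.02, compound pinned; 24 hr, 30 deg C; BacTiter-Glo luminescence for growth. Inhibitors of TDP-43 toxicity read as activators.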
Abeta rescue: qHTS for compounds that reverse cellular toxicity of Amyloid beta (A-beta) peptide in yeast: Primary Screen. yeast expressing A-beta42, growth rescue, OD600, 48 h; response scale: 0% DMSO, 100% iron-clioquinol control. Potency, µM (highest dose often 46.1 µM), hits mostly activators. actives 0.063% (n = 410,000); note: nearly all actives have a fitted effect of over 55% in size
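Growth rescue measured by 600 nm absorbance after 48 h yeast culture at 30 C with compound. Values normalized between DMSO and an equimolar ferric chloride plus clioquinol control.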
Mm-Cpn inhibitor: Inhibitors of TCP-1 ring complex (TRiC) of Methanococcus maripaludis (MmCpn): qHTS; purified Mm-Cpn ATPase, ADP Transcreener TR-FRET; actives 0.031% (n = 330,000); Potency, µM (series often up to 76.9 µM), usual class: inhibitors; note: nearly all actives have a fitted effect of over 80% in size
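ATPase read-out: TR-FRET ADP immunoassay (anti-ADP Eu cryptate vs ADP-d2), ex 320 nm, em 590/665 nm; signal drops as ADP forms. Enzyme 25 nM, ATP 10 uM, 30 min at 37°C after 10 min compound preincubation.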
ClpP mod: qHTS Assay for Activators of ClpP; ATP-dependent Clp protease proteolytic subunit (Bacillus subtilis (strain 168)), P80244; AID 651965, 2013; actives 1.9% (n = 340,000); Potency, µM (top dose mostly 57.5 µM); purified B. subtilis ClpP, FRET peptide cleavage, 20 min; active = well fitted falling curve with a large enough effect; inconclusive = small, poorly fitted or top-dose-only effect; inactive = no such curve, though single readings can be large or run the other way; note: the source files actives as falling curves though it sought activators and does not explain the sign; nearly all actives have a fitted effect of over 65% in size
Target sequence (P80244 whole entry, looked up): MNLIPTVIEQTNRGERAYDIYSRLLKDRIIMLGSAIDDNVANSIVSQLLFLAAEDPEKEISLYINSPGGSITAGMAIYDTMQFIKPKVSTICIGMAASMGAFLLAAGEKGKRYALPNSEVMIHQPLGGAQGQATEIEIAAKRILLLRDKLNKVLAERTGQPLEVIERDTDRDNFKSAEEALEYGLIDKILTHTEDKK
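Buffer: 100 mM Tris/HCl pH8, 100 mM KCl, 0.05% low protease BSA, 2.5% glycerol, 0.01% Tween-20. ClpP 10 microg/mL final; 20 min RT; delta FRET normalized to ADEP and DMSO controls.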
FUS yeast rescue: qHTS for Suppressors of FUS Proteinopathy: Primary screen using FUS-linked yeast assay. Potency, µM (doses to about 76.6 µM), actives largely listed as activators. AID 1347120, 2019. S. cerevisiae FUS-expressing, growth rescue, OD600, 24 h. actives 0.24% (n = 390,000); note: nearly all actives have a fitted effect of over 55% in size
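FUS-expressing yeast, raffinose-pregrown, induced in 2% galactose minimal medium at OD 0.005; compounds in a dilution series, 24hr at 30C. Growth restoration read as absorbance at 600 nm. CP55940 positive control, DMSO negative.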
aSyn yeast inh: qHTS of alpha-syn Inhibitors; actives 0.14% (n = 370,000); Potency, µM (doses to about 46.1 µM), hits mostly activators; Yeast expressing alpha-synuclein, growth rescue, BacTiter-Glo, 24 h; note: nearly all actives have a fitted effect of over 65% in size
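Galactose-induced alpha-syn yeast (OD600=0.02, raffinose-pregrown) + pinned cpd, 24 hr, 30 deg C; growth by BacTiter-Glo luminescence. Growth restoration scores as activation.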
Large screens that a line does not name were inactive. Unless noted, calls come from the whole dose curve; as a rule, active = well fitted curve in the direction sought with a large enough effect; inconclusive = small, poorly fitted or top-dose-only effect, or another doubt; inactive = no such curve, though single readings can be large; an effect the other way counts as inactive or inconclusive.

N#C/C(=C\c1cccnc1)c1ccc([N+](=O)[O-])cc1	TDP43 rescue 11µM
O=C(C(Cc1ccccc1)N1C(=O)C2C3C=CC(C3)C2C1=O)N1CCCCC1 (stereo not given)	ClpP mod 20µM (no result: FUS yeast rescue)
Clc1ccccc1C1CC(c2ccccc2)=Nc2ccccc2N1 (stereo not given)	TDP43 rescue inconclusive (no result: ClpP mod)
Cc1ccc(C)c(N2CCN(c3nc4ccccc4n4nnnc34)CC2)c1	none (no result: Mm-Cpn inhibitor, aSyn yeast inh)
Cc1ccc(NC(=O)c2cccc(NC(=O)N3CCSc4ncccc43)c2)cc1Cl	ClpP mod inconclusive (no result: Mm-Cpn inhibitor, aSyn yeast inh)
CC1CCc2onc(C(=O)N3CCN(c4cccc(Cl)c4)CC3)c2C1 (stereo not given)	none (no result: Mm-Cpn inhibitor, aSyn yeast inh)
Cc1cccc(-c2nc(Nc3cccc(O)c3)c3ccccc3n2)c1	none
O=C(c1cc(-c2ccccc2)on1)N1CCC(Oc2cccnc2)CC1	none (no result: TDP43 rescue, Abeta rescue, Mm-Cpn inhibitor, ClpP mod, aSyn yeast inh)
CCOC(=O)c1cc2c(=O)n3cccc(C)c3nc2n(CC2CCCO2)c1=NC(C)=O (stereo not given)	ClpP mod 1.3µM (no result: Mm-Cpn inhibitor)
O=C(NCc1ccc2c(c1)OCO2)c1ccc(COc2cccc(Cl)c2)o1	TDP43 rescue 14µM, Abeta rescue inconclusive, aSyn yeast inh inconclusive
Cc1ccc(NC(=O)c2ccc(NC(=O)N3CCSc4ncccc43)cc2)cc1Cl	ClpP mod 32µM (no result: Mm-Cpn inhibitor, aSyn yeast inh)
COc1ccc(Cc2c(-c3ccco3)nc3c(C)cc(Br)cn23)c(C)c1	none (no result: Mm-Cpn inhibitor)
COC(=O)CS(=O)(=O)c1nc2ccccc2nc1N1CCCCC1	TDP43 rescue 20µM (no result: Mm-Cpn inhibitor, aSyn yeast inh)
COc1ccc(N2CCN(C(=O)C(C)n3nc(C)c4sc5ccccc5c4c3=O)CC2)cc1 (stereo not given)	none (no result: Mm-Cpn inhibitor, aSyn yeast inh)
Cc1ccccc1Oc1ncnc2sccc12	TDP43 rescue 11µM
CCc1nn(CC(=O)NCc2ccccc2Cl)c(=O)c2cc3ccccc3n12	none (no result: Mm-Cpn inhibitor, aSyn yeast inh)
C#CCOCCOCCOCCNc1nc(N2CCN(C(=O)CCCCCCCCCCNC(=O)Cn3cc(C[C@@H](C)O)nn3)CC2)nc(N2CCN(C(=O)CCCCCCCCCCNC(=O)[C@H](CO)n3cc(CCCSC)nn3)CC2)n1	FUS yeast rescue inconclusive
COc1ccc(N(Cc2cc(=O)[nH]c3ccccc23)C(=O)CCl)cc1	none (no result: ClpP mod)
CC(C)Oc1cccc(C2CC(=O)Nc3cc4c(cc32)OCO4)c1 (stereo not given)	TDP43 rescue inconclusive (no result: Mm-Cpn inhibitor, aSyn yeast inh)
O=C(c1ccc(-c2ccc([N+](=O)[O-])cc2)o1)N1CCCCC1	TDP43 rescue 13µM
O=[N+]([O-])c1ccc(N2CCc3ccccc3C2)nc1	TDP43 rescue 12.6µM
O=C(C1CCCO1)N1CCN(C2=Nc3ccccc3Sc3ccccc32)CC1 (stereo not given)	none (no result: TDP43 rescue, Abeta rescue, Mm-Cpn inhibitor, ClpP mod, aSyn yeast inh)
C#CCOCCOCCOCCNc1nc(N2CCN(C(=O)CCCCCCCCCCNC(=O)[C@H](CO)n3cc(CCCSC)nn3)CC2)nc(N2CCN(C(=O)CCCCCCCCCCNC(=O)[C@H](CCCN=C(N)N)n3cc(C[C@@H](C)CC)nn3)CC2)n1	FUS yeast rescue 8.9µM
CCN1CCN(Cc2c(O)ccc3oc(C)c(C(=O)Nc4cccc(Cl)c4C)c23)CC1	none (no result: Mm-Cpn inhibitor, aSyn yeast inh)
CCC(C(=O)NCc1ccco1)N(C(=O)CNS(=O)(=O)c1ccc(C)cc1)c1ccccc1OC (stereo not given)	ClpP mod 32µM (no result: FUS yeast rescue)
OC(C[n+]1c(Cl)ccc2ccccc21)c1ccccc1 (stereo not given)	none (no result: TDP43 rescue, Abeta rescue, Mm-Cpn inhibitor, FUS yeast rescue, aSyn yeast inh)
Cc1ccc(C(C)C)c(OCC(=O)Nn2c(C)nc3ccccc3c2=O)c1	TDP43 rescue 14µM
O=c1[nH]c(NCCO)c(N=Cc2ccccc2)c(=O)[nH]1	none (no result: Mm-Cpn inhibitor, ClpP mod)
COCCNC(=O)CC(NS(=O)(=O)c1ccc(NC(C)=O)cc1)C(C)C (stereo not given)	ClpP mod 32µM
CC(=O)NC(Cc1ccc(F)cc1)C(=O)NC1CCN(C(=O)Nc2ccc(F)cc2)CC1 (stereo not given)	none (no result: ClpP mod)
COC(=O)c1ccc(C(=O)OC)c(NC(=O)COC(=O)C2CCC(C(C)(C)C)CC2)c1 (stereo not given)	ClpP mod 28.2µM
COc1cccc(CNc2nc3cc(-c4ccccc4C)sc3c(=O)n2C)c1	TDP43 rescue 18µM, ClpP mod inconclusive, FUS yeast rescue inconclusive, aSyn yeast inh inconclusive (no result: Mm-Cpn inhibitor)
